About 83,000 compounds went through this panel and 20% of them were active in at least one assay; those are over-represented in the sample as a whole.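 How to read the values: 0–100, growth inhibition (40 = 60% inhibited); 0, no net growth; -100 to 0, cell death (-40 = 40% of starting cells died; -100 = all dead).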 Activity calls are given as the source filed them.

For the test, the system named is OVCAR-3 ovarian. Description: NCI-60 one-dose screen, 48 h (100 = growth as untreated, 0 = no growth, -100 = all killed). As to conditions: 10 µM unless noted. The protocol: Growth inhibition of the OVCAR-3 human tumor cell line is measured as a screen for anti-cancer activity. Cells are grown in 96 well plates and exposed to the test compound for 48 hours. Compounds are tested at a single concentration, which is 10^-5 M for most compounds. The reported endpoint is percent growth (GI% or GIPRCNT), where numbers from 0 - 100% represent growth inhibition, and numbers from -100% - 0 represent cell death. For example, a value of 40 represents 60% growth inhibition. A value of 0 means no net growth occurred over the course of the experiment. A value of -40 indicates 40% of cells at the beginning of the experiment died by the end of the experiment. A value of -100 means all cells are dead at the end of the experiment.
NCI-60 Human Tumor Cell Lines Screen was performed using the standard one-dose NCI protocol, which is described in more detail at https://dtp.cancer.gov/discovery_development/nci-60/default.htm.
Compounds with GIPRCNT values below 10 were considered active. Activity score was based on GIPRCNT using the following formula: […]
Score is 0 for GIPRCNT values of 100 or above, 50 for GIPRCNT values of 0, and 100 for GIPRCNT values of -100.
As to `CC(=O)c1cccc(NS(=O)(=O)c2ccc(C)cc2)c1`, the growth is 70.9% (inactive).
Regarding `O=S1(=O)c2ccccc2Oc2ccccc21`, the growth is 114% (inactive).
Next, `CC(=O)c1cc(O)ccc1O`: 119% (inactive); `c1ccc(Nc2ccccn2)nc1`: 108% (inactive); `CC(C)c1ccccc1NC(=O)N1CCC(C(C)C)CC1`: 113% (inactive).
Next, `CCOC(=O)CSCCC#N`: 111% (inactive).
Turning to `CC1(c2ccccc2)CO1` (stereo not given), the growth is 114% (inactive).
Take `O=C(O)Cc1cccc2ccccc12`: the growth is 111% (inactive).
For `CCOC(=O)C(CCC#N)(CCC#N)C(=O)OCC`, the growth is 102% (inactive).
Next, `CCOc1ccc2c(c1)c(C)cc(C)[n+]2CC`: 76.2% (inactive); `COC1CC(OC(=O)c2ccc([N+](=O)[O-])cc2)C(COC(=O)c2ccc([N+](=O)[O-])cc2)O1` (stereo not given): 111% (inactive).
Take `O=C1Nc2ccccc2/C1=C\c1ccccc1O`: the growth was 89.3% (inactive).
Turning to `O=C(Nc1ccc([N+](=O)[O-])cc1)C(=O)Nc1ccc([N+](=O)[O-])cc1`, the growth was 103% (inactive).
On to `COc1ccc(Br)c2c1C(=O)CC2`, for which the growth was 103% (inactive).
For the molecule `Nc1ccc(F)c(Cl)c1F`, the growth is 111% (inactive).
Regarding `CCN(CC)CCN1CNC(=S)NC1`, the growth is 109% (inactive).
`CC1CC(C)S(=O)(=O)C1` (stereo not given): the growth is 111% (inactive).
For the molecule `O=CNCCc1ccccc1`, the growth was 115% (inactive).
For `CCN(Cc1ccc(Cl)c(Cl)c1)c1ccc2nc(N)nc(N)c2c1C`, the growth was -93.2% (active).
Regarding `O=C(NC1CCCCC1)c1ccc(Cl)cc1`, the growth is 102% (inactive).
For `Cc1cc2nc(C)c(C)nc2cc1C` the value was 105% (inactive).
Take `O=S(Cc1ccccc1)/C(=C/NC(=S)Nc1cc(Cl)ccc1Cl)c1ccccc1` (stereo not given): the growth is 110% (inactive).
For `CC1(C)OC(=O)CC1=O`, the growth is 113% (inactive).
Regarding `CSCCC(NC(=O)C(Cl)Cl)C(=O)O` (stereo not given), the growth is 106% (inactive).
Regarding `COc1cc(C(=O)NC(=S)NCc2ccncc2)cc(OC)c1OC`, the growth was 105% (inactive).
Regarding `CC(C)(CC(=O)O)CC(=O)O`, the growth is 105% (inactive).
For `COc1nc2ccccc2s1`, the growth was 110% (inactive).
With `C#CC(O)c1ccccc1` (stereo not given), the growth was 106% (inactive).
With `C=CCS(C)(=O)=O`, the growth is 108% (inactive).
`N#CCCN1C(=O)CCC1C(=O)O` (stereo not given): the growth is 115% (inactive).
For `CCOC(=O)Nc1nccs1` the value was 109% (inactive).
Turning to `Nc1ccccc1SC1CC(=O)N(c2ccc(Cl)c(Cl)c2)C1=O` (stereo not given), the growth is 113% (inactive).
Take `OC(CBr)CCBr` (stereo not given): the growth was 112% (inactive).
As to `CC(CC(CCC(=O)O)(c1ccccc1)c1ccccc1)N(C)C` (stereo not given), the growth was 67.3% (inactive).
`C=C1C(=O)C2CCN1CC2`: the growth is 85.2% (inactive).
Regarding `O=C1NC(=O)C(c2ccccc2)O1` (stereo not given), the growth is 117% (inactive).
In the case of `O=c1n(CC2CO2)c(=O)n(CC2CO2)n1CC1CO1` (stereo not given), the growth was 72.7% (inactive).
Turning to `Cc1ccc(S(=O)(=O)NC(=O)NCCSSCCNC(=O)NS(=O)(=O)c2ccc(C)cc2)cc1`, the growth is 109% (inactive).
In the case of `COC1OC(COC(C)=O)C(OC(C)=O)C(OC(C)=O)C1OC(C)=O` (stereo not given), the growth was 96% (inactive).
For the molecule `Cc1ccc(S(=O)(=O)CCCl)cc1`, the growth is 131% (inactive).

The values above are taken from PubChem BioAssay (NCI).
